Laboratory results from PubChem BioAssay AID1159506 (National Center for Advancing Translational Sciences (NCATS), 2015).
The full ranking holds about 59,000 sequences; the median of the read-out is about -0.00055, and the lowest 2% start at about -2. This excerpt belongs to a sample that is enriched for the lowest values.

Assay: Identification of proteins required for the processing of the EWS-FLI1 nascent transcript;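 note: robust z of luciferase light less the median z of siRNAs with the same seed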
Details: TC32 Ewing sarcoma NR0B1-luc vs CMV-luc (EWS-FLI1 target promoter against control promoter), 48 h; screened at 20 nM (by protocol)
Method in brief: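 Readout: OneGlo luminescence, 48 h post-transfection, TC32-NR0B1-luc vs TC32-CMV-luc in parallel. siRNA 20 nM final, RNAiMax lipid, 600 cells/well; z-score-MAD transformed, then seed-adjusted.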

Row | Sequence | seed-corrected z-score
1 | UAUAUUAGCGGUAACGGUG against RPL15P3 | -2.66
2 | UAAUCUCCUUCUUUAGGUC against CNOT3 | 1.42
3 | AACUUUACCAGUCACACUC against SMNDC1 | -2.31
4 | AUAGUAAAUAAACACUGCC against RHBDL2 | -2.55
5 | AAUAGUACCACCAAAGCAC against ELOVL2 | -0.0356
6 | ACUGGAACAAGAACCGUCC against PDIA5 | 0.508
7 | AAUGAUCCCACAGAUAUCA against IKZF1 | 0.796
8 | UUGUUGUCCAUAAUUGUCC against RNF8 | 1.95
9 | UUGGCGUUCAUAAGCCGCC against PTRH1 | 0.961
10 | UACACUCCUCUGAAGUUUG against ZNF396 | -0.508
11 | ACAGAUCAAAGAACUGUCC against LGALS4 | 0.144
12 | UUUCAGAUCAUACUCGCCG against VPS33B | 0.89
13 | UUCUGCAAAGCGCCACAGG against SLC22A31 | -2.24
14 | UCACGGUCAACAAAGUAGG against BRINP1 | -2.87
15 | UUCCGUAAGACUGACACUC against REG4 | -15.5
16 | UCUGGAUGGAGGUUUGUUC against SLC38A10 | 1.34
17 | UGUAUAGUCAUGAUAAUGU against LOC643784 | -0.459
18 | AGGAGACUCAGCUUGAUCC against SPATA45 | -2.01
19 | AAAGGUCAAUUCUUGAUGG against OR2L8 | 1.81
20 | UAGUAUCAAAUAUCCAGAC against TMEM60 | 0.0266
21 | AAGGCUCUGACAACGAUUC against LMNB1 | -1.07
22 | UUCGCUGAAAAGAAACUGG against PHRF1 | -0.139

Row | Sequence | seed-corrected z-score
23 | AUACUGGAUAUCAUAGUUC against ARG2 | -2.32
24 | UGUGCCUUUCUGACGAUGG against SBK2 | 0.535
25 | UUCUCUUCUUUAGUCAGUG against SKA2P1 | -2.33
26 | UGACUAUGAUGUUGAAUCC against OR8A1 | -1.35
27 | UACAGUUCAUCAAUCGUCA against APOA1BP | 0.829
28 | UUUGAGGAAAGGAACUGCC against FAM228A | 0.28
29 | UGCUGAAACCUUGAUGUGC against CRTC3 | 1.11
30 | UUGUGAACUACUUCUAUCC against AKNA | 0.00206
31 | AAGCCUAUGAUGAUCACUG against C3orf52 | -0.911
32 | UACACUCUAAGAGCUCUUC against BCAT1 | 1.4
33 | AAAUGUUCACCUGUCUUCU against RPS4Y1 | -0.188
34 | UGCAUGACAAACAAAUUCC against GATAD1 | 0.136
35 | UUCUGCUUCUGUAUUAUCC against SAP30BP | -2.11
36 | UAUUGGAUCCGGUGCAACC against SYPL2 | -0.246
37 | UAAGUAUAACCAUCUGUUC against OR6C2 | 0.149
38 | UCCGGAACAUAUGUUGUCG against TNFRSF11B | -0.942
39 | UUUGUAGCAGGUACAGGCC against EPPK1 | -0.0968
40 | UCUUCGAGUGAGUCAAUGC against C10orf12 | -0.0711
41 | AAACUGACAAGUAGACUGG against ANKRD27 | -0.601
42 | UUGUGGUAGAUGGGACUGG against DOK3 | -3.05
43 | UGACAAAUCACUGUAUGUC against ZIM2 | -0.582
44 | UCUCGAUUUAGCUUAGGCC against SKP2 | -0.249

Row | Sequence | seed-corrected z-score
45 | AAACUUGGUUGAGUGAUCC against KRBA2 | 0.654
46 | AAUGGUGUUGCUCUUCUCC against ZNF23 | 1.51
47 | UUAUAAUCUACAUGCUUUC against MRPS18C | 0.39
48 | UUUGUUGGGUCUAAGAUUG against RAB23 | -0.849
49 | UCAGUUUACCUGAGAAGCC against C22orf39 | -0.529
50 | UCUACUUUUCACAAUGACC against GCLM | -0.666
51 | UUUGGAACUGGUCAUGUGU against RPL29P30 | -3.1
52 | AAAGUGAUUCCCACAGCUG against CCS | 1.5
53 | UAAGUAGAUGGAGGACACC against MRGPRF | -2.16
54 | UAUGGGAGUGUCAAUAAUC against PDHB | -0.681
55 | UUGUCUUUUACUUCCAUCC against CLEC7A | -1.06
56 | UUUCCGGAUCAGACCGUGC against RPS29 | 1.1
57 | UCAGGUUCUUCCGUAGCUG against PHF21A | -0.312
58 | UGAGGAGCGACAAUCUUCC against TFAP2C | -0.276
59 | UAGCCGCUGACUUUGAUGC against SLC39A13 | 0.264
60 | UGGGUUCUCAGGAACGGGU against PNKD | 1.76
61 | UACGCUCCAACCAUCAUAG against KIAA0368 | -0.0559
62 | UUUCGAAUUAACGCAACUG against HECTD1 | 0.00197
63 | ACUUUCACAACGAUUUUCU against RPL34P34 | -2.47
64 | UUGGGAUAUAUUUAGCGGC against ITGB1BP2 | -2.58
65 | UGUUGUAGGAAUAGCCUGG against PITX2 | -2.28
66 | UUUGGUAACCUCUAGGUGC against RUFY2 | 0.0818

Row | Sequence | seed-corrected z-score
67 | UGUCAUAACAGCUCCGCGA against ELK1P1 | -0.141
68 | UAUAAGAAAUGGUUUUGUC against OR6C6 | 0.719
69 | UUGACAGCAAUCACAGUGG against AWAT2 | 0.583
70 | UAAGCGUAUCUGGAAUUAC against UGCG | 0.00222
71 | UUCGAUUCAUGAAAUCUCC against GTF3C1 | 0.399
72 | UACUUGACGAUGUUGCGCG against ADGRL1 | -0.114
73 | GUCAGGUAGAAGACCACAC against MRGPRG | -2.24
74 | AUCGAAAUAAGUCAGAUAG against NAA25 | 0.893
75 | UUCUGCAAGCUCACUGUCC against TTC7A | -0.896
76 | UUGGUCAUAGAGGUCGUCC against LSR | -1.71
77 | UGUGUGAGCAUGAAGCGAG against SSNA1 | 0.0225
78 | UUUUGGUCACUUCAAAUUC against MYDGF | -2.17
79 | ACAGCUAUUAAGAAGAAGU against PTGER3 | -0.312
80 | UCACAAACCACGUUACACG against PABPC3 | -0.495
81 | AACCGGAUUAAGGAAAGUG against BTBD1 | -0.375
82 | UGGGUCAUGUGCUCUAUCC against HDGFL1 | -0.0953
83 | UACAAGAUUAUAGGCGGUC against TRAPPC11 | 0.0691
84 | AAUGUGGUGAAUACCUCGC against TXLNA | 0.621
85 | UCGAUCUUCAGGUCGUUGC against ATXN1 | -0.921
86 | AUGGUGACAAUUGAACUCC against IGF1R | -1.36
87 | UUUGUCAGAAAACGCAUCC against GPR149 | -2.76
88 | UUUCAGAGCCUUUCCCUGC against LTA | -0.389

Row | Sequence | seed-corrected z-score
89 | AAAGCGACACUUAUCACCC against WRB | 0.538
90 | AAAUUAAUCUUCUUCAUUC against COX17 | 0.109
91 | UCCUGGAUACGCAACUUGA against C2orf68 | -0.63
92 | UCUCUGCUAACGAUAACUC against PIWIL1 | -0.0232
93 | UUGGUGGUGAACAUAGGGA against TAL1 | -0.201
94 | UAAGUGAUUGGAGGUAAAG against LOC727775 | 0.67
95 | UAAUUAAUAUCGUCCAGAG against C6orf120 | -0.208
96 | AGCUGGUCAAUGUAGUCGC against MAPK11 | 0.202
97 | UUUCGGAUGAGCACGCAGC against APRT | -0.0241
98 | UAAUUGUCAUUACUAAGUG against SLC17A6 | -0.508
99 | AACGUGUAGAUCUUCAUGA against UBXN6 | -1.15
100 | UUCGAUCACCAUAUACUCC against KCNA3 | 0.36
101 | UGUGUUUAACCAGAGAUCC against RXRG | 0.625
102 | UGUAAUACCUGAAUCGGUG against PRKRA | -0.234
103 | AAAUGGUCCAGAAUCCAGC against FOXN2 | 0.634
104 | UUCCGUUGAUUCUUUCUCC against KAT5 | -1.63
105 | UCAAGUUCUAUGAGAUUGG against ARRB1 | 0.195
106 | ACCUCCAAAAUUUCACUGC against ZSCAN10 | 0.616
107 | AUACGUGUUCUCAAUGAUC against RNF121 | 0.696
108 | UAGGAGCAGAGGAAUCUUC against SLC35F4 | 0.0717
109 | AUCUUCAAUACUUGAAUCU against LINC00467 | -0.368
110 | UCAUAGUCCAGGGUAAGGC against LRP4 | -1.11

Row | Sequence | seed-corrected z-score
111 | UGUUGUAGCAGAAUGAGGA against ARC | -3.81
112 | UUCUUGAGAAGCAGGUUCU against STAT6 | -0.716
113 | UAUUGUAAGAGUACACGUC against IGSF5 | -0.00495
114 | UAUGAGUCCACAAUUGAUC against TMEM19 | -11
115 | UAAGCUUUUAUUGUGAAUG against GRP | -2.97
116 | AAUGAAGGAACCAUUGCCC against IL18BP | 1.21
117 | UACCAGCUCACUGACAUGG against OR8B4 | 0.0124
118 | UAGAGUUCCAGCUAGGGUG against CTRL | -0.507
119 | AUCUGUAUUCUCACUAUAG against TTC23 | -1.15
120 | UCUAGGACAGCUCUUAUCC against EDEM3 | 0.599
121 | UGUUGUCAAAGAGUGAUUC against SLC2A13 | -2.46
122 | UUUGUGCUUAACUGGCUGG against RPL12 | -2.56
123 | UAGCCUAUGGUACAAGUUC against ERVFRD-1 | 0.353
124 | UUGAUUCGCAACCAUAGCC against BTBD7 | -2.52
125 | UGAUCUACUAUGGUCCCUC against CPSF6 | 0.287
126 | AUAUGCUUCACAGUUCUAG against MMP1 | -2.83
127 | UCUAGGCUCAGGAAGUUCU against AP5S1 | -1.09
128 | UCAGCUGAUAUCUUGUUGC against UBOX5 | 0.0283
129 | UUAGUUCCAUUUCCUACUC against TEX38 | -0.404
130 | UAACAUCUUGGAGCACUAC against CCDC54 | -0.239
131 | AAUGUCACAAAAGUUCCGU against PGLYRP3 | -0.707
132 | UGUGGUACCAGGCUGCUUG against PAQR8 | -2.42
